Source: PubChem BioAssay
Only some compounds are listed: those with a hit (about 1.5% of all), similar ones and a draw of the others.
PP5 inh = blocks human protein phosphatase 5 activity | P53041 | purified PP5c, OMFP substrate fluorescence | 0.18% of 320,000 active | AID 1987 | inhibition, % at 6.7 µM;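 active means inhibition above the campaign's mean inhibition across all tested compounds plus 3 SD, cut at about 9.5% in these data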;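 further: 0% = DMSO only and 100% = 100 µM cantharidin control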
HIF act = HIF pathway transcriptional activation; U2OS HRE-luciferase reporter, luminescence; normalized: DMSO 0%, desferrioxamine 100%; activation, % at 7.5 µM (by protocol); 0.32% of 300,000 active; AID 1910;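 active means mean activation of at least 10% of the iron chelator positive control signal, with at least half of replicates also reaching 10%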
STK33 inh = inhibitors of human STK33 kinase; Q9BYT3; purified STK33, MBP phosphorylation, ADP-Glo luminescence; inhibition, % at 10 µM; 0.073% of 320,000 active; AID 2661;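 active means inhibition at or above 25%, using the most active replicate where run in duplicate; inactive means inhibition below 25%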
Target sequence (Q9BYT3 whole entry, looked up): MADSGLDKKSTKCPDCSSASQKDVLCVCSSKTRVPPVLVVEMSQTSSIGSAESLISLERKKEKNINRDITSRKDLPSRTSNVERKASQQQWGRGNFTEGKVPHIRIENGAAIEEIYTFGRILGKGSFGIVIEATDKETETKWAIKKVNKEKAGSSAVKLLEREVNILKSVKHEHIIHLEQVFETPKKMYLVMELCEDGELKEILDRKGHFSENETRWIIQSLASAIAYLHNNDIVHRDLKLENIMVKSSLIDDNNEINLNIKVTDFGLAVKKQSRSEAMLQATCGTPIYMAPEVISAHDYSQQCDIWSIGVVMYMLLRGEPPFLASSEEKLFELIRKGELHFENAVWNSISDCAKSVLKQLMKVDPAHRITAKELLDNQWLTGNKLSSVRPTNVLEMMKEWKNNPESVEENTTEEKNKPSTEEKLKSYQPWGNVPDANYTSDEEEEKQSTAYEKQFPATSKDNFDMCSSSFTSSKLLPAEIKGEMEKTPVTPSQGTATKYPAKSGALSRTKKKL
Dyrk1A ADPGlo = blocks rat Dyrk1A kinase activity; 0.43% of 310,000 active; inhibition, % at 12.5 µM; ADP-Glo luminescence, NFATc1 peptide; in the data active means inhibition above about 50%;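 further: plate controls were vehicle with enzyme for no effect and no enzyme for full effect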
PP1 counter = blocks human PP1-alpha phosphatase, a PP5 counter-screen. P62136. inhibition, % at 6.7 µM. 0.9% of 320,000 active. AID 2235. purified PP1alpha, OMFP fluorescence;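 active means inhibition above the mean inhibition of all tested compounds plus 3 SD, computed separately for each screening campaign, cut at about 15% in these data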
The depositor's hits bear a star; . = no result given.

SMILES	PP5 inh	HIF act	STK33 inh	Dyrk1A ADPGlo	PP1 counter
COc1cc(OC)c2nc(C)c3c(c2c1)N(c1ccc(O)cc1)CC3	3	16*	0	-6	1
Cc1ccc(OCc2csc(N)n2)cc1	1	1	-1	1	3
O=C(CSc1nc(O)cc(=O)n1-c1ccccc1)Nc1ccc2c3c(cccc13)CC2	2	-1	-2	1	16*
COC(=O)c1ccc(NC(=O)CNC(=O)c2sc3ccccc3c2Cl)cc1	2	.	2	2	15*
NC(N)=NS(=O)(=O)c1ccc(NC(=S)NC(=O)c2sc3ccccc3c2Cl)cc1	1	.	1	22	16*
COc1ccc(/C=C/C(=O)NC(=S)NCc2ccccc2)cc1OC	0	0	0	0	16*
O=C1C2CCCN2c2ccc(S(=O)(=O)N3CCOCC3)cc2N1Cc1cccc(C(F)(F)F)c1 (stereo not drawn)	1	0	0	.	30*
CCn1nc(C(=O)OCC(=O)NC(C)C)c2ccccc2c1=O	4	38*	1	-2	-8
O=[N+]([O-])c1cccc(/C=N/Nc2nc(NCc3ccccc3)nc(N3CCOCC3)n2)c1O	0	19*	0	-7	17*
FC(F)(F)c1ccc(CSc2ccccn2)cc1	0	10.0*	-1	4	-2
S=C1NC2=C(CCCC2=C2SCCS2)C(c2ccccc2)N1 (stereo not drawn)	1	69*	0	-2	2
Cc1ccc(-n2nc3c(=O)n(CC(=O)NCc4ccccc4Cl)nc(C)c3c2C)cc1	-2	0	-2	-2	1
O=[N+]([O-])c1ccc(/C=N/Nc2nc(NCc3ccccc3)nc(N3CCOCC3)n2)cc1	-2	-2	-6	-2	-9
CC(=O)Nc1ccc(NC(=O)CNC(=O)c2sc3ccccc3c2Cl)cc1	1	0	.	1	0
CCN(c1ccccc1)S(=O)(=O)c1cccc(C(=O)NCC(c2cccs2)N2CCOCC2)c1 (stereo not drawn)	1	-5	0	13	-8
O=C(Nc1ccccc1)c1ccc(CSc2ccccn2)cc1	1	0	0	9	1
COc1ccc(N2CCN(c3cc(C)c4ccc(O)cc4n3)CC2)cc1	1	0	2	0	-3
O=c1[nH]n(-c2ccccc2)c(=O)cc1Cl	.	.	.	-1	.
CCn1nc(C(=O)OCC(=O)Nc2ncc(Cl)c(C)c2Cl)c2ccccc2c1=O	1	0	-3	-2	-2
CC1(c2nnc(Cc3ccccc3)o2)CC(c2ccc(Br)cc2)=NO1 (stereo not drawn)	1	0	-2	6	16*
Cc1ccc(-n2nc3c(=O)n(CC(=O)NCc4ccccc4)nc(C)c3c2C)cc1	2	89*	1	-8	-2
O=c1[nH]c(-c2ccccn2)nc2sc(-c3ccccc3)cc12	.	72*	.	-5	.
CCOc1ccc(CNc2ccc(N3CCCC3)cc2)cc1	1	-1	2	2	16*
Cc1ccc(NS(=O)(=O)c2cccc(C(=O)N(C)Cc3cccs3)c2)cc1	2	0	-1	6	-3
CCC(=O)c1ccc(OCC(=O)Nc2cccc(S(=O)(=O)N3CCCCCC3)c2)cc1	.	.	.	-1	.
SMILES	PP5 inh	HIF act	STK33 inh	Dyrk1A ADPGlo	PP1 counter
Cc1c(O)nc(SCC(=O)Nc2ccc3c4c(cccc24)CC3)n(-c2ccccc2)c1=O	-3	0	-2	-9	0
COc1ccc(/C=C/C(=O)NC(C)CCc2ccccc2)cc1OC (stereo not drawn)	2	0	0	-5	-1
CC(=O)Nc1ccc(S(=O)(=O)N2CCN(Cc3cccs3)CC2)cc1	4	0	2	-6	-4
CCCCn1c(N)c(N(CCOC)C(=O)c2cc(CC)c(C)s2)c(=O)[nH]c1=O	1	0	0	3	-1
O=C(NCc1cccs1)C1CC(=O)N(C2CCCC2)C1 (stereo not drawn)	2	214*	0	5	-6
COC(=O)c1ccc(/C=C2/SC(=S)N(CCCC(=O)Nc3ccc(O)cc3)C2=O)cc1	1	-3	-1	-5	16*
CCOC(=O)C1=CN(Cc2ccco2)S(=O)(=O)N(CC)C1c1cccc(OC)c1 (stereo not drawn)	.	.	.	0	.
CCC(C(=O)OCC(=O)Nc1c(Cl)cccc1Cl)c1ccccc1 (stereo not drawn)	4	0	0	-1	-2
Cc1cc(NC(=S)N(Cc2ccc(Br)cc2)Cc2ccc(C(=O)O)cc2)ccc1Cl	5	1	-3	1	16*
